{
  "source": "the OligoGym collection",
  "data": [
    {"target": "TAS1R2", "test": "pooled miR-30 sensor sort-seq; sequence = guide strand", "details": "shRNA", "values": [
      {"sequence": "TAGAAGAGGATCATGTAGCACT", "sensor-assay potency score (higher = more potent)": -0.0652},
      {"sequence": "TTCATCTTCAGTGTGGTTGAGG", "sensor-assay potency score (higher = more potent)": -0.161},
      {"sequence": "TTGTTGATCTCCTCCACCGCAA", "sensor-assay potency score (higher = more potent)": -0.437},
      {"sequence": "TTCATATTCATCTTCAGTGTGG", "sensor-assay potency score (higher = more potent)": 0.0168},
      {"sequence": "TAGAAGGTCATGCTGAGGGTGA", "sensor-assay potency score (higher = more potent)": -0.126},
      {"sequence": "TTGCAGGTATAGCTCTGGCTGG", "sensor-assay potency score (higher = more potent)": -1.05},
      {"sequence": "ATAGGTGTCGCTGCTCACCAGC", "sensor-assay potency score (higher = more potent)": -0.83},
      {"sequence": "TAGGACCACTCGTTATTCGGGC", "sensor-assay potency score (higher = more potent)": -0.986},
      {"sequence": "TAGACCGCAGAGTACACGCTGT", "sensor-assay potency score (higher = more potent)": -0.157},
      {"sequence": "TAGGCAGACATGAAGGTGCAGA", "sensor-assay potency score (higher = more potent)": -0.389},
      {"sequence": "TAGCACACATCCACGATCTCAT", "sensor-assay potency score (higher = more potent)": 0.125}
    ]},
    {"target": "TAS2R31", "test": "pooled miR-30 sensor sort-seq; sequence = guide strand", "details": "shRNA", "values": [
      {"sequence": "TTGATCTTCCAAGTCAAGTTTC", "sensor-assay potency score (higher = more potent)": -0.849},
      {"sequence": "TTTTGTCCGTACAATCTCTTTC", "sensor-assay potency score (higher = more potent)": -0.469},
      {"sequence": "TTACAGTCGCATCTGAAAGGTA", "sensor-assay potency score (higher = more potent)": -0.265},
      {"sequence": "TTCTTTTGTCCGTACAATCTCT", "sensor-assay potency score (higher = more potent)": -0.58},
      {"sequence": "TACAGTCGCATCTGAAAGGTAC", "sensor-assay potency score (higher = more potent)": -0.71},
      {"sequence": "TTAACAGCAAAAAACATAGCAG", "sensor-assay potency score (higher = more potent)": -0.409},
      {"sequence": "AATAGAACCACTACCACACTGG", "sensor-assay potency score (higher = more potent)": 0.475},
      {"sequence": "TCCAATAACAAATAGAACCACT", "sensor-assay potency score (higher = more potent)": -1.14},
      {"sequence": "TAGAACCACTACCACACTGGAA", "sensor-assay potency score (higher = more potent)": -1.01},
      {"sequence": "TAACAGCAAAAAACATAGCAGG", "sensor-assay potency score (higher = more potent)": -0.785}
    ]},
    {"target": "TBC1D10A", "test": "pooled miR-30 sensor sort-seq; sequence = guide strand", "details": "shRNA", "values": [
      {"sequence": "TTTTACACAAAGAACACCCCAC", "sensor-assay potency score (higher = more potent)": 0.708},
      {"sequence": "TTGTTGAGCATGTCCAGCCACT", "sensor-assay potency score (higher = more potent)": -1.14},
      {"sequence": "TTCACAGAAGAACATGTCCCAG", "sensor-assay potency score (higher = more potent)": -0.889},
      {"sequence": "TCACAGAAGAACATGTCCCAGA", "sensor-assay potency score (higher = more potent)": -0.251},
      {"sequence": "TTGTGCTTCTTGGCCATCCATT", "sensor-assay potency score (higher = more potent)": -1.02},
      {"sequence": "TTGCTCAGCAGGCATATGCATG", "sensor-assay potency score (higher = more potent)": -1.58},
      {"sequence": "TTGAGCATGTCCAGCCACTTGG", "sensor-assay potency score (higher = more potent)": -0.533},
      {"sequence": "TTGGGGGCTGAGTCCTTCGGGG", "sensor-assay potency score (higher = more potent)": -1.22},
      {"sequence": "TTCTGCATCCAAGATAGCCTTG", "sensor-assay potency score (higher = more potent)": -0.737},
      {"sequence": "TTCTGCTGTAACTTCACCTTGC", "sensor-assay potency score (higher = more potent)": 0.827},
      {"sequence": "ATCGCCTCCAGTTTCTCGCTGT", "sensor-assay potency score (higher = more potent)": -0.233},
      {"sequence": "TTTCTCGCTGTAGTAGCCGGGC", "sensor-assay potency score (higher = more potent)": -0.648}
    ]},
    {"target": "TBC1D7", "test": "pooled miR-30 sensor sort-seq; sequence = guide strand", "details": "shRNA", "values": [
      {"sequence": "TTTGTTATCTTCTCTGCACTGT", "sensor-assay potency score (higher = more potent)": 0.575},
      {"sequence": "TTACGATACATCATCACCTTGG", "sensor-assay potency score (higher = more potent)": 0.3},
      {"sequence": "TTGCTCACGATCGCGTCTGAGC", "sensor-assay potency score (higher = more potent)": -1.01},
      {"sequence": "TTCTTTTCTTCAACTCCACGAA", "sensor-assay potency score (higher = more potent)": -0.5},
      {"sequence": "TCTCATAATATACTGAACGAAA", "sensor-assay potency score (higher = more potent)": -1.27},
      {"sequence": "TATCTTCTCTGCACTGTTCAGT", "sensor-assay potency score (higher = more potent)": 0.23},
      {"sequence": "TTGTTATCTTCTCTGCACTGTT", "sensor-assay potency score (higher = more potent)": -0.778}
    ]}
  ]
}
